KDM5B inh = KDM5B demethylase inhibition; Q9UGL1; KDM5B demethylase, FDH-coupled NADH fluorescence (FDH is formaldehyde dehydrogenase); Potency, µM (highest dose often 57.7 µM), hits mostly inhibitors; 2.6% of 220,000 active; active = well fitted inhibition curve with a large enough effect; note: nearly all actives have a fitted effect of over 70% in size
Target sequence (Q9UGL1 whole entry, looked up): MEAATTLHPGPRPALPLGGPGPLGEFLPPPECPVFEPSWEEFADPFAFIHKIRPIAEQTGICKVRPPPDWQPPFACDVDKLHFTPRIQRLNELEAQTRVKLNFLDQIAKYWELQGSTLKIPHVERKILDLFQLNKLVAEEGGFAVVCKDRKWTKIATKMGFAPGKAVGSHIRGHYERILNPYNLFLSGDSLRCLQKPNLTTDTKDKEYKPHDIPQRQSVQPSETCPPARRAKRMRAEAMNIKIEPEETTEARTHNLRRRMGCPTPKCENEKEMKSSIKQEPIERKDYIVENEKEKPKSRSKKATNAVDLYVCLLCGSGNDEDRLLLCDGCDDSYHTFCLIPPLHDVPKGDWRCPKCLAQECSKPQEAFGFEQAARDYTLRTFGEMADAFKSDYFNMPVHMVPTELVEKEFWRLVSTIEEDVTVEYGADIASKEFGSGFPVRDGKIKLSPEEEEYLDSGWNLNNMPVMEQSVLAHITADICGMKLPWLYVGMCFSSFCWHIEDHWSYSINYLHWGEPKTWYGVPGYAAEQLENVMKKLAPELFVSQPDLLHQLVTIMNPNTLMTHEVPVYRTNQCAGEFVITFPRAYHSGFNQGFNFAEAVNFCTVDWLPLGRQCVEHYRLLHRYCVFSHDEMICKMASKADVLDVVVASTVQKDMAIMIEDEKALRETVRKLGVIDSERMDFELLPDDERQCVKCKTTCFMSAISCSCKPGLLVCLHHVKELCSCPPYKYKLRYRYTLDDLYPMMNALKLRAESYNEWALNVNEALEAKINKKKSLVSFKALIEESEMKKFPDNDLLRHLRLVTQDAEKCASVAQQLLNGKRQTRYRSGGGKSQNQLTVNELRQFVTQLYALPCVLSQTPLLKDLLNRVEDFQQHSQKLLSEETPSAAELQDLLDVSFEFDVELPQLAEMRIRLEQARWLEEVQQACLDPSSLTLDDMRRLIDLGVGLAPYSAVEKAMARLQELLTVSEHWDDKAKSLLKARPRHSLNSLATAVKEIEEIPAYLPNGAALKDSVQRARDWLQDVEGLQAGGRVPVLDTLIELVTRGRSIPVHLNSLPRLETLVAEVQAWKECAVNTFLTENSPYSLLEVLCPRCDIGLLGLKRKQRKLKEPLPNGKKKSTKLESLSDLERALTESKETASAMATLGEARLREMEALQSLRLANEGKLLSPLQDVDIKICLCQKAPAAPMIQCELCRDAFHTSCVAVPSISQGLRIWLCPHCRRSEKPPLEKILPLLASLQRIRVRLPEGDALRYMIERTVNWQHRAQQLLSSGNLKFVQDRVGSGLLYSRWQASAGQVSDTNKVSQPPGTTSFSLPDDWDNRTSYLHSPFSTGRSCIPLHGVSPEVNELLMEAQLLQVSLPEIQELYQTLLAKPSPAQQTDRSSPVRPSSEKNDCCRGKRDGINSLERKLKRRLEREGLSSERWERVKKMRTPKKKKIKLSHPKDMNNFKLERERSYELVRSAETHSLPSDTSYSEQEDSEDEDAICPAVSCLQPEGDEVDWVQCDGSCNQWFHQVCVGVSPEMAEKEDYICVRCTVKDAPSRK
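KDM5BΔAP (200 nM final) in 50 mM HEPES pH 7.5, 0.01% Tween-20 was preincubated 10 min at RT with compound over a concentration range. Substrate mix (H3K4me3 12.5 µM, α-KG 25 µM, Fe²⁺, ascorbate, NAD⁺, FDH) was added, and NADH fluorescence change over 30 min gave dose-response curves.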
Numbers stand for hits. This excerpt belongs to a sample that is enriched for hits.

CNc1ncccc1C(=O)N1CCc2nc(-c3cn[nH]c3)[nH]c2C1 was read as KDM5B inh 28µM.
`O=C(NCc1cccnc1)C(=O)NCC(c1ccco1)N1CCOCC1` (centres undefined) gave KDM5B inh inactive.
Screening CSc1ccc(-c2nc(CN3CCOC(CCO)C3)c(C)o2)cc1 (centres undefined) returned KDM5B inh 15.8µM.
O=C(Nn1cnnc1)c1ccc(Br)cc1 was read as KDM5B inh inactive.
COc1cccc(C(=O)N[C@@H]2CN(S(C)(=O)=O)C[C@H]2CN(C)C)c1C was read as KDM5B inh inactive.
For COc1ccc(-c2cc3nc4c(c(=O)n3[nH]2)CCN(C(=O)COc2ccccc2C)C4)cc1 the results were KDM5B inh 31.6µM.
For COCCN1C(=O)c2ccccc2C(C(=O)Nc2ccc(C(=O)OC)cc2)C12CCCC2 (centres undefined) the results were KDM5B inh inactive.
O=C(Cn1ccccc1=O)Nc1ccc(Cl)cc1Cl was read as KDM5B inh inactive.
Cc1ccc(C(=O)N2CCC(N3CCCCCC3=O)CC2)cc1 was read as KDM5B inh 35.5µM.
For COCCn1ncc(N2CCCC(CC(=O)NCCN3CCOCC3)C2)cc1=O (centres undefined) the results were KDM5B inh inactive.
Screening CCOCCn1cnc(-c2ccccc2)c1-c1cccc(C#N)c1 returned KDM5B inh inactive.
For Cc1ccnn1CC(=O)NCc1cccnc1Oc1cccc(C(F)(F)F)c1 the results were KDM5B inh inactive.
Cc1cccc(-c2cc(C(=O)NC3CCCC3)c3ccccc3n2)c1 was read as KDM5B inh inactive.
Cc1nn(-c2ncnc3nc[nH]c23)c2c1C(c1c(F)cccc1F)CC(=O)N2 (centres undefined) was read as KDM5B inh inactive.
`Cc1ccc(CNC(=O)NCC2Cn3cccc3C(=O)N2C)cc1` (centres undefined) gave KDM5B inh inactive.
Screening COCc1noc([C@@H]2CC(F)(F)CN2C(=O)c2cccc(C#N)c2)n1 returned KDM5B inh inactive.
For O=C(NCCc1ccc(Cl)cc1)c1cc2ccccn2n1 the results were KDM5B inh inactive.
For CCOc1ccc(N/C=C/C(=O)c2ccc(-c3ccccc3)cc2)cc1 the results were KDM5B inh inactive.
`CCNC(=O)N1C[C@@H](Oc2cccnc2)C[C@H]1C(=O)N1CCCC1` gave KDM5B inh inactive.
For Cc1ccc(-c2noc([C@@H]3C[C@@H](O)CN3Cc3ncc[nH]3)n2)cc1F the results were KDM5B inh inactive.
For COc1cccc(NC(=O)CCc2ncc(-c3ccccc3)o2)c1 the results were KDM5B inh inactive.
Screening Cc1ccc(-c2cc3c(=O)n(CCNC(=O)Cc4c[nH]c5ccccc45)ccn3n2)c(C)c1 returned KDM5B inh inactive.
Cc1ccc(OCCOc2ccc(Br)cc2/C=C(/C#N)c2ccccc2)cc1 was read as KDM5B inh inactive.
CCCNC(=O)N(C1CCOCC1)C1CCN(C(=O)Nc2c(F)cccc2F)CC1 was read as KDM5B inh inactive.
CC(=O)N1CCN(C[C@@H]2C=C(C)[C@H](Cc3nnc(-c4cccnc4)o3)C[C@H]2C(C)C)CC1 was read as KDM5B inh inactive.
Cc1noc(C)c1-c1cc2c(c(-c3cccnc3)c1)C(=O)N(C)C2 was read as KDM5B inh inactive.
O=S(=O)(Cc1ccc(F)cc1Cl)C12CC3CC(CC(C3)C1)C2 was read as KDM5B inh inactive.
For O=C1Nc2ccccc2CN(Cc2ccc(Cl)cc2)C12CCNCC2 the results were KDM5B inh inactive.
Screening CCCCCn1nc(C(=O)Nc2cccc(OC)c2)c2ccccc2c1=O returned KDM5B inh inactive.
Screening CN(Cc1cccs1)C(=O)c1ccc(-c2ccccc2)cc1 returned KDM5B inh inactive.
For CCCCN(C)C(=O)CSc1nc2ccsc2c(=O)n1-c1cc(F)cc(F)c1 the results were KDM5B inh inactive.
CN(C)C[C@@H]1CN(Cc2ccncc2)C[C@H]1NS(=O)(=O)Cc1ccccc1 was read as KDM5B inh inactive.
`c1ccc(CCN2CCNc3cc(Nc4ccc(N5CCOCC5)cc4)ncc3C2)cc1` gave KDM5B inh inactive.
Screening O[C@H]1[C@H](NCc2cccc(C(F)(F)F)c2)[C@@H](c2ccc(N3CCOCC3)nc2)C[C@H]1O returned KDM5B inh 32µM.
Screening COc1ccc2[nH]c(C(=O)N3C[C@@H](C(N)=O)[C@H](c4n[nH]c(C)n4)C3)cc2c1 returned KDM5B inh 28µM.
For CC#CCn1cc2c3c(cccc31)[C@H](CC(C)C)N[C@H](C(=O)NCCNC(C)=O)C2 the results were KDM5B inh 31.6µM.
For CC(=O)NCC(=O)N1CCCn2cc(-c3ccccc3F)nc21 the results were KDM5B inh inactive.
For CC1(C)CC(NC(=O)CCc2ccsc2)CC(C)(C)N1 the results were KDM5B inh inactive.
Screening COc1ccc(C2(C(=O)N[C@@H]3CN(c4ccncn4)C[C@H]3CN(C)C)CC2)cc1 returned KDM5B inh inactive.
`COc1ccc(-c2nc3sc(CCNC(=O)c4cccc(C(F)(F)F)c4)c(C)n3n2)cc1` gave KDM5B inh inactive.
Screening Cc1ccc(C(=O)N[C@@H]2C=C(C(=O)N[C@@H](CCS(C)(=O)=O)C(N)=O)C[C@@H](O)[C@@H]2O)cc1 returned KDM5B inh inactive.
`COc1ccc(-c2nc3c(C)cccc3cc2CN2CC[C@@H](O)C2)cc1` gave KDM5B inh 18µM.
`Cc1ccc2c(c1)[C@H]1OCCC[C@H]1C(c1ccc(O)c(Br)c1)N2` (some centres undefined) gave KDM5B inh inactive.
For O=c1c2cc(Cl)cc(Cl)c2ncn1Cc1ccc(F)cc1Cl the results were KDM5B inh inactive.
Cc1cc2oc(C(=O)N(Cc3ccc(C(C)C)cc3)C3CCS(=O)(=O)C3)cc(=O)c2cc1Cl (centres undefined) was read as KDM5B inh inactive.
For C=CCc1ccccc1OCCN(C)Cc1ncnn1CC the results were KDM5B inh inactive.
O=c1c2nc(-c3ccc(F)cc3)ccc2ncn1Cc1ccccn1 was read as KDM5B inh 32µM.
Screening CC(C)c1nc(C(=O)N2CCc3onc(-c4ccccc4F)c3C2)cs1 returned KDM5B inh inactive.
`COCCN1C(=O)CC[C@]2(C(=O)NCc3ccc(F)c(Cl)c3)CCCC[C@@H]12` gave KDM5B inh inactive.
`Cc1nc2c(c(=O)[nH]1)C(c1cc(F)cc(F)c1)CC(=O)N2` (centres undefined) gave KDM5B inh inactive.
For Cc1cc(-c2cc(-c3ccccn3)nc3c(C)noc23)ccn1 the results were KDM5B inh inactive.
Screening CNc1nc2c(s1)C(c1ccc(F)c(F)c1)CC(=O)N2 (centres undefined) returned KDM5B inh 32µM.
For COc1ccc(CN2C[C@H](O)C[C@H]2c2nc(-c3cccc(C)c3)no2)c2ccccc12 the results were KDM5B inh 22.4µM.
Screening CN(CC1CCOC1)S(=O)(=O)c1cccc(F)c1 (centres undefined) returned KDM5B inh inactive.
`O=C(Cc1cccc(C(F)(F)F)c1)NCCc1ccccn1` gave KDM5B inh inactive.

From PubChem BioAssay
